According to PubChem BioAssay AID588719 (Southern Research Specialized Biocontainment Screening …, 2011):
In all, about 1,500 compounds went through this assay and about 920 (61%) were called active. How the calls were made is not given here. So high a share suggests a set chosen from earlier hits. This is one part of the list. Measured potencies and affinities stand elsewhere.

Test: Vero 76 cell cytotoxicity, dose response, cytotoxicity control for VEEV inhibitor project (AID 588719)
Conditions: Vero 76 cells viability, cytotoxicity counter-screen; series mostly up to 25 µM
For Cc1cc(NC(=O)c2ccc3nccnc3c2)ccc1Br, the outcome was “inactive”. For C[C@@H]1CCCCO[C@H](CN(C)C(=O)NC2CCCCC2)[C@@H](C)CN([C@H](C)CO)C(=O)c2cc(NC(=O)c3ccccc3)ccc2O1, the outcome was “inactive”. For COc1cccc(CNC(=O)c2cc3oc4ccccc4c3n2C)c1OC, the outcome was “inactive”. With CCC1(c2ccccc2)NC(=S)N(c2ccc(C)cc2)N1 (centres undefined) the outcome was “inactive”. With O=C(COC(=O)CCC(=O)c1ccc(F)cc1)NCc1ccccc1Cl the outcome was “inactive”. For O=C(Nc1ccc(C(=O)OC[C@@H]2CCCN3CCCC[C@H]23)cc1)c1cccc(Br)c1, the outcome was “inactive”. For CCCCC(=O)NC(c1ccc(Cl)cc1Cl)c1ccc2cccnc2c1O (centres undefined), the outcome was “inactive”. In the case of CCC(=O)OC1CCC2C3CCC4CC(=O)C=CC4(C)C3CCC12C (centres undefined), the outcome is reported as “inactive”. For CNCCNC[C@H](Cc1cccc2ccccc12)NCCc1ccccc1, the outcome was “inactive”. In the case of Cc1cccc2sc(N(CCCN(C)C)C(=O)c3ccco3)nc12, the outcome is reported as “inactive”. In the case of CCOC(=O)c1c(C)oc2ccc(OCc3cc(C(=O)OC)oc3C)cc12, the outcome is reported as “inactive”. In the case of C=C(C)COc1ccc(-c2nc(N)ncc2-c2ccc(Br)cc2)c(O)c1, the outcome is reported as “inactive”. For C=CCC1(CCCCC)C(=O)NC(=S)NC1=O, the outcome was “inactive”. With Oc1c(C(Nc2nc3ccccc3s2)c2ccco2)ccc2cccnc12 (centres undefined) the outcome was “inactive”. In the case of O=CC1=C(c2ccccc2)Oc2ccccc2O1, the outcome is reported as “inactive”. With Cc1ccc(S(=O)(=O)c2ccsc2NC(=O)c2ccccc2)cc1 the outcome was “inactive”. With Cc1ccc(NC(=O)Nc2ccno2)cc1 the outcome was “inactive”. With Cc1cc(N/N=C/c2cccc([N+](=O)[O-])c2)nc(-n2nc(C)cc2C)n1 the outcome was “inactive”. With CC(C)(C)OC(=O)[C@H](Cc1ccccc1)NC(=O)c1nc[nH]c1C(=O)NC1CCN(C(=O)OC(C)(C)C)CC1 the outcome was “inactive”. In the case of CC1(C)CC(=O)/C(=N/Nc2ccc(Cl)cc2)CO1, the outcome is reported as “inactive”. With CN1CCN(c2ccc(NC(=O)c3cccc(OCc4ccccc4)c3)cc2)CC1 the outcome was “inactive”. In the case of CCCCOc1ccc(C(=O)Nc2ccc(N3CCN(C)CC3)cc2)cc1, the outcome is reported as “inactive”. With CCCn1cnc2c(SCc3ccccc3Cl)nc(N)nc21 the outcome was “inactive”. For CCN(CC)CCCNC(=O)c1oc2ccc(S(=O)(=O)N3CC(C)CC(C)C3)cc2c1C (centres undefined), the outcome was “inactive”. With O=C(NCCc1csc(-c2cccnc2)n1)c1ccccc1Br the outcome was “inactive”. For Cc1ccccc1-c1n[nH]c(=S)n1/N=C/c1c(C)nn(-c2ccccc2)c1C, the outcome was “inactive”. With COc1ccccc1C1N(c2ccc(Cl)cc2)C(=O)C2CCCN21 (centres undefined) the outcome was “inactive”. For CNc1nc(Cl)nc2c1ncn2-c1ccccc1, the outcome was “inactive”. For Cc1cc(=O)[nH]c(N/N=C/c2ccc(OC(=O)c3cccnc3)cc2)n1, the outcome was “inactive”. In the case of O=S1(=O)CCC(NC(=S)SCCOc2ccccc2)C1 (centres undefined), the outcome is reported as “inactive”. For Nc1[nH]nc2nc(NCc3ccccc3)c3c(c12)CCN(Cc1ccccc1)C3, the outcome was “inactive”. For Cc1ccc(N2C(=O)NC(=O)/C(=C\C=C\c3ccco3)C2=O)cc1, the outcome was “inactive”. With CCc1ccc(N2C(=O)NC(=O)/C(=C\C=C\c3ccco3)C2=O)cc1 the outcome was “inactive”. With Nc1nc(CN2CCN(c3ccccn3)CC2)nc(Nc2ccc(Cl)cc2)n1 the outcome was “inactive”. For Cc1[nH]c(C)c(S(=O)(=O)N2CCN(c3cccc(C(F)(F)F)c3)CC2)c1C(=O)N1CCCCC1, the outcome was “inactive”. For COc1ccccc1OCC(=O)Nc1nc2c(s1)CCCC2, the outcome was “inactive”. For O=C(NCCCN1CCOCC1)c1ccc(/C=C2\Oc3ccccc3N(Cc3ccccc3F)C2=O)cc1, the outcome was “inactive”. With O=C1Nc2cc(C(=O)NCCCN3CCOCC3)ccc2S/C1=C/c1cccc(Cl)c1 the outcome was “inactive”. For COc1cc(NC(=S)N(C)C)c(OC)cc1Cl, the outcome was “inactive”. In the case of COC(=O)c1cc(Cl)c(NC(=O)c2ccc(C(C)(C)C)cc2)cc1OC, the outcome is reported as “inactive”. For CCc1ccc(-c2cc3c(=O)n(CC(=O)NCCCN4CCN(CC)CC4)nc(C)n3n2)cc1, the outcome was “inactive”. With O=C(NC1CC1)C1=C[C@@H](C2CCCCC2)C[C@@H](OCc2ccc(CO)cc2)O1 the outcome was “inactive”. With NC(=O)C1=C[C@H](C2CCCCC2)C[C@H](OCc2ccc(CO)cc2)O1 the outcome was “inactive”. In the case of Cc1cccc(NC(=O)C(C)Sc2nc3ccccc3c(=O)n2CCCN2CCOCC2)c1 (centres undefined), the outcome is reported as “inactive”. With CC(=O)C1C2c3ccccc3OC1(C)N=c1s/c(=C/c3cn(C)nc3C)c(=O)n12 (centres undefined) the outcome was “inactive”. In the case of O=C(NC1CCN(Cc2ccccc2)CC1)c1ccc(Oc2cc(Cl)cc(Cl)c2)o1, the outcome is reported as “inactive”. In the case of O=C(c1ccc(-c2ccccc2)c(F)c1)C1CCCN(CCO)C1 (centres undefined), the outcome is reported as “inactive”. For c1ccc(COC(CN2CCCCCC2)CN2CCCCCC2)cc1, the outcome was “inactive”. With COc1cc2c(cc1OC)C13CCN4CC5=CCOC(CC(=O)O)C(C5CC41)C3N2 (centres undefined) the outcome was “inactive”. In the case of Cc1c(-c2ccc(OCc3ccccc3)cc2)nc2ccccc2c1C(=O)O, the outcome is reported as “inactive”. For C[C@@H]1CN([C@H](C)CO)C(=O)CCCn2nncc2CO[C@@H]1CN(C)C(=O)Nc1ccc(N2CCCCC2)cc1, the outcome was “inactive”. With CC(C)CN(C(=O)COC(=O)/C=C/c1ccc(Cl)c(Cl)c1)c1c(N)n(Cc2ccccc2)c(=O)[nH]c1=O the outcome was “inactive”. For COc1cccc(/C=C/c2n[nH]c(=O)c(C#N)c2C)c1, the outcome was “inactive”. With O=C1C2C3C=CC(C4CC34)C2C(=O)N1CCCCN1CCN(c2ccc(F)cc2)CC1 (centres undefined) the outcome was “inactive”. With COc1ccc(-c2cc(-c3ccc(F)cc3)nc(N3CCN(C)CC3)n2)cc1 the outcome was “inactive”. With Cc1ccc(NC(=O)c2ccc(CN3CCN(C)CC3)cc2)cc1Nc1nccc(-c2cccnc2)n1 the outcome was “inactive”. For COCC(C)n1c(SCc2cc(=O)n3cc(C)ccc3n2)nc2ccccc2c1=O (centres undefined), the outcome was “inactive”. For Cc1ccc2oc(=O)c3cnn(CC(=O)Nc4ccccc4N4CCN(C)CC4)c3c2c1, the outcome was “inactive”. With CC(=O)c1cccc(NC(=O)/C=C/c2ccc([N+](=O)[O-])s2)c1 the outcome was “inactive”. For COc1cc(NC(=O)c2ccc(-c3cccc([N+](=O)[O-])c3)o2)ccc1NC(=O)C(C)C, the outcome was “inactive”. In the case of Cc1cccc(NC(=O)CSc2nc3ccccc3nc2N2CCCC2)c1, the outcome is reported as “inactive”. For COc1ccc(C(Nc2cccc([N+](=O)[O-])c2)P(=O)(OC(C)C)OC(C)C)cc1 (centres undefined), the outcome was “inactive”. In the case of O=C1c2cccc3cc([N+](=O)[O-])cc(c23)C(=O)N1c1ccccc1O, the outcome is reported as “inactive”. With CCCNC(=O)N1CCN(c2nc(C(C)C)c3c(c2C#N)CC(C)(C)OC3)CC1 the outcome was “inactive”.
